Measurements published in the supplement of paper PMC4466140.

B1: unnamed (peptide)
chain: PKMLPIPSKPTLFDL
B2: unnamed (peptide)
chain: NNNKMRPHLPPLSSG

Biological target: AgAbp1
Experiment: SPOT peptide array binding signal intensity (averaged, normalized) (arbitrary units (background-subtracted, floor 0; scale differs between SH3 domains)); higher = stronger binding of the SH3 domain to the peptide
Method: (§1)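 GST-tagged SH3 domains from S. cerevisiae (Sc), A. gossypii (Ag), C. albicans (Ca) and S. pombe (Sp) were incubated at 10 ug/ml overnight at 4 C on cellulose SPOT membranes carrying 292 synthetic 15-mer peptides mined from the S. cerevisiae proteome (cysteines replaced by serines). Binding was detected with anti-GST antibody, HRP secondary and chemiluminescence, quantified with Genespotter, and reported as normalized spot intensities averaged over biological replicates.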

Binder | SPOT peptide array binding signal intensity
B1 | 47
B2 | 47.5

Biological target: AgBbc1
Experiment: as above
Method: as §1

Binder | SPOT peptide array binding signal intensity
B1 | 7.5
B2 | 1.5

Biological target: AgBem1-D1
Experiment: as above
Method: as §1

Binder | SPOT peptide array binding signal intensity
B1 | 490
B2 | 288

Biological target: AgBzz1-D1
Experiment: as above
Method: as §1

Binder | SPOT peptide array binding signal intensity
B1 | 24
B2 | 12

Biological target: AgBzz1-D2
Experiment: as above
Method: as §1

Binder | SPOT peptide array binding signal intensity
B1 | ≤ 0
B2 | 9

Biological target: AgCyk3
Experiment: as above
Method: as §1

Binder | SPOT peptide array binding signal intensity
B1 | ≤ 0
B2 | ≤ 0

Biological target: AgFus1
Experiment: as above
Method: as §1

Binder | SPOT peptide array binding signal intensity
B1 | 212
B2 | 386

Biological target: AgHof1
Experiment: as above
Method: as §1

Binder | SPOT peptide array binding signal intensity
B1 | 6
B2 | 291

Biological target: AgHse1
Experiment: as above
Method: as §1

Binder | SPOT peptide array binding signal intensity
B1 | 106
B2 | 932

Biological target: AgLsb1
Experiment: as above
Method: as §1

Binder | SPOT peptide array binding signal intensity
B1 | 2
B2 | 1.25

Biological target: AgLsb4
Experiment: as above
Method: as §1

Binder | SPOT peptide array binding signal intensity
B1 | 18.5
B2 | 34.5

Biological target: AgMyo5
Experiment: as above
Method: as §1

Binder | SPOT peptide array binding signal intensity
B1 | 3.25
B2 | ≤ 0

Biological target: AgNbp2
Experiment: as above
Method: as §1

Binder | SPOT peptide array binding signal intensity
B1 | 91
B2 | 513

Biological target: AgRvs167
Experiment: as above
Method: as §1

Binder | SPOT peptide array binding signal intensity
B1 | 3.33
B2 | 3.5

Biological target: AgSho1
Experiment: as above
Method: as §1

Binder | SPOT peptide array binding signal intensity
B1 | 776
B2 | 559

Biological target: AgSla1-D1-D2
Experiment: as above
Method: as §1

Binder | SPOT peptide array binding signal intensity
B1 | ≤ 0
B2 | ≤ 0

Biological target: AgSla1-D3
Experiment: as above
Method: as §1

Binder | SPOT peptide array binding signal intensity
B1 | 5.5
B2 | 0.5

Biological target: CaAbp1-D1
Experiment: as above
Method: as §1

Binder | SPOT peptide array binding signal intensity
B1 | 434
B2 | 613

Biological target: CaAbp1-D2
Experiment: as above
Method: as §1

Binder | SPOT peptide array binding signal intensity
B1 | 459
B2 | 330

Biological target: CaBbc1
Experiment: as above
Method: as §1

Binder | SPOT peptide array binding signal intensity
B1 | 38.8
B2 | 55.9

Biological target: CaBem1-D1
Experiment: as above
Method: as §1

Binder | SPOT peptide array binding signal intensity
B1 | 95
B2 | 264

Biological target: CaBzz1-D1
Experiment: as above
Method: as §1

Binder | SPOT peptide array binding signal intensity
B1 | 362
B2 | 85.8

Biological target: CaBzz1-D2
Experiment: as above
Method: as §1

Binder | SPOT peptide array binding signal intensity
B1 | 146
B2 | 49.8

Biological target: CaCyk3
Experiment: as above
Method: as §1

Binder | SPOT peptide array binding signal intensity
B1 | 7
B2 | 4

Biological target: CaFus1
Experiment: as above
Method: as §1

Binder | SPOT peptide array binding signal intensity
B1 | 852
B2 | 1790

Biological target: CaHof1
Experiment: as above
Method: as §1

Binder | SPOT peptide array binding signal intensity
B1 | ≤ 0
B2 | ≤ 0

Biological target: CaHse1
Experiment: as above
Method: as §1

Binder | SPOT peptide array binding signal intensity
B1 | 79
B2 | 487

Biological target: CaLsb1
Experiment: as above
Method: as §1

Binder | SPOT peptide array binding signal intensity
B1 | 2
B2 | 3.75

Biological target: CaLsb4
Experiment: as above
Method: as §1

Binder | SPOT peptide array binding signal intensity
B1 | 209
B2 | 728

Biological target: CaMyo5
Experiment: as above
Method: as §1

Binder | SPOT peptide array binding signal intensity
B1 | 89.5
B2 | 36.2

Biological target: CaNbp2
Experiment: as above
Method: as §1

Binder | SPOT peptide array binding signal intensity
B2 | 1410

Biological target: CaRvs167
Experiment: as above
Method: as §1

Binder | SPOT peptide array binding signal intensity
B2 | 53.7

Biological target: CaRvs167-3
Experiment: as above
Method: as §1

Binder | SPOT peptide array binding signal intensity
B2 | 4

Biological target: CaSho1
Experiment: as above
Method: as §1

Binder | SPOT peptide array binding signal intensity
B2 | 1520

Biological target: CaSla1-D1-D2
Experiment: as above
Method: as §1

Binder | SPOT peptide array binding signal intensity
B2 | 396

Biological target: CaSla1-D3
Experiment: as above
Method: as §1

Binder | SPOT peptide array binding signal intensity
B2 | 109

Biological target: ScAbp1
Experiment: as above
Method: as §1

Binder | SPOT peptide array binding signal intensity
B2 | 256

Biological target: ScBbc1
Experiment: as above
Method: as §1

Binder | SPOT peptide array binding signal intensity
B2 | ≤ 0

Biological target: ScBem1-D1
Experiment: as above
Method: as §1

Binder | SPOT peptide array binding signal intensity
B2 | ≤ 0

Biological target: ScBzz1-D1
Experiment: as above
Method: as §1

Binder | SPOT peptide array binding signal intensity
B2 | ≤ 0

Biological target: ScBzz1-D2
Experiment: as above
Method: as §1

Binder | SPOT peptide array binding signal intensity
B2 | ≤ 0

Biological target: ScCyk3
Experiment: as above
Method: as §1

Binder | SPOT peptide array binding signal intensity
B2 | 2.25

Biological target: ScFus1
Experiment: as above
Method: as §1

Binder | SPOT peptide array binding signal intensity
B2 | 424

Biological target: ScHof1
Experiment: as above
Method: as §1

Binder | SPOT peptide array binding signal intensity
B2 | 267

Biological target: ScHse1
Experiment: as above
Method: as §1

Binder | SPOT peptide array binding signal intensity
B2 | 1820

Biological target: ScLsb1
Experiment: as above
Method: as §1

Binder | SPOT peptide array binding signal intensity
B2 | 27.2

Biological target: ScLsb2
Experiment: as above
Method: as §1

Binder | SPOT peptide array binding signal intensity
B2 | 0.5

Biological target: ScLsb3
Experiment: as above
Method: as §1

Binder | SPOT peptide array binding signal intensity
B2 | 357

Biological target: ScLsb4
Experiment: as above
Method: as §1

Binder | SPOT peptide array binding signal intensity
B2 | 163

Biological target: ScMyo3
Experiment: as above
Method: as §1

Binder | SPOT peptide array binding signal intensity
B2 | 10.5

Biological target: ScMyo5
Experiment: as above
Method: as §1

Binder | SPOT peptide array binding signal intensity
B2 | 2

Biological target: ScNbp2
Experiment: as above
Method: as §1

Binder | SPOT peptide array binding signal intensity
B2 | 710

Biological target: ScPex13
Experiment: as above
Method: as §1

Binder | SPOT peptide array binding signal intensity
B2 | 116

Biological target: ScRvs167
Experiment: as above
Method: as §1

Binder | SPOT peptide array binding signal intensity
B2 | 55.6

Biological target: ScSho1
Experiment: as above
Method: as §1

Binder | SPOT peptide array binding signal intensity
B2 | 1410

Biological target: ScSla1-D1-D2
Experiment: as above
Method: as §1

Binder | SPOT peptide array binding signal intensity
B2 | 156

Biological target: ScSla1-D3
Experiment: as above
Method: as §1

Binder | SPOT peptide array binding signal intensity
B2 | 224

Biological target: SpAbp1-D1
Experiment: as above
Method: as §1

Binder | SPOT peptide array binding signal intensity
B2 | 323

Biological target: SpBbc1
Experiment: as above
Method: as §1

Binder | SPOT peptide array binding signal intensity
B2 | 1

Biological target: SpBzz1-D1
Experiment: as above
Method: as §1

Binder | SPOT peptide array binding signal intensity
B2 | 354

Biological target: SpBzz1-D2
Experiment: as above
Method: as §1

Binder | SPOT peptide array binding signal intensity
B2 | 6.38

Biological target: SpCyk3
Experiment: as above
Method: as §1

Binder | SPOT peptide array binding signal intensity
B2 | 1.75

Biological target: SpHof1
Experiment: as above
Method: as §1

Binder | SPOT peptide array binding signal intensity
B2 | 9.5

Biological target: SpHof1-2
Experiment: as above
Method: as §1

Binder | SPOT peptide array binding signal intensity
B2 | 78.8

Biological target: SpHof1-3
Experiment: as above
Method: as §1

Binder | SPOT peptide array binding signal intensity
B2 | 552

Biological target: SpHse1
Experiment: as above
Method: as §1

Binder | SPOT peptide array binding signal intensity
B2 | 1170

Biological target: SpLsb1
Experiment: as above
Method: as §1

Binder | SPOT peptide array binding signal intensity
B2 | 3.38

Biological target: SpLsb4
Experiment: as above
Method: as §1

Binder | SPOT peptide array binding signal intensity
B2 | 904

Biological target: SpMyo1
Experiment: as above
Method: as §1

Binder | SPOT peptide array binding signal intensity
B2 | 28.1

Biological target: SpNbp2
Experiment: as above
Method: as §1

Binder | SPOT peptide array binding signal intensity
B2 | 460

Biological target: SpPex13
Experiment: as above
Method: as §1

Binder | SPOT peptide array binding signal intensity
B2 | 92.5

Biological target: SpRvs167
Experiment: as above
Method: as §1

Binder | SPOT peptide array binding signal intensity
B2 | 119

Biological target: SpSla1-D1-D2
Experiment: as above
Method: as §1

Binder | SPOT peptide array binding signal intensity
B2 | ≤ 0

Biological target: SpSla1-D3
Experiment: as above
Method: as §1

Binder | SPOT peptide array binding signal intensity
B2 | 64.5
